Assay results: PubChem BioAssay
Several values for one entry are separate records, joined by “and”; a condition that tells them apart may be missing. Equal entries are not always repeated. Activity calls are given as the source filed them.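 How the source made its calls, unless noted: active means at least 20% inhibition of 6-phosphogluconate dehydrogenase activity; inactive means the rest.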

What was measured:
[1] = polyglutamine-triggered caspase-3 activation inhibitors, cell-based (AID 1583); conditions: polyglutamine-induced caspase-3 activation, cell assay; stronger effect = higher value;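 tested at 10 µM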
[2] = hESC survival regulators, cell-based (AID 493140; call rule not given here;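 further: cells exposed to compounds for four days before counting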); conditions: human embryonic stem cell survival screen; stronger effect = higher value
[3] = stimulators of insulin release from INS-1E, primary screen, cell-based, 5 mM glucose, NPC library (AID 1117329;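 active means compound raises insulin release from rat beta cells at 5 mM glucose, no numeric limit stated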); conditions: rat INS-1E insulin secretion, at 10 µM, stronger effect = higher value
[4] = growth inhibition of GSK3B-pretreated HCT116 cells – cell-based, CellTiter-Glo, 0.2 to 20 µM (AID 1117336;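 active means compounds lowering colon cancer cell viability after pretreatment blocking the GSK3B kinase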); conditions: HCT116 viability after GSK3B inhibitor, at 20 µM, stronger effect = higher value
[5] = inhibition of endothelial tube formation, primary screen, imaging, VEGF stimulated, CD31 staining, tube area, NPC library (AID 1117340;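 active means compound that reduces growth-factor-driven endothelial tube area in a mixed cell culture, no cutoff stated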); conditions: VEGF-stimulated ADSC/ECFC co-culture, at 10 µM, stronger effect = higher value
[6] = glucagon-like peptide 1 release enhancers, primary assay, NCI-H716 cell line, NPC library (AID 1117341;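 active means compound raises GLP1 secretion from the human gut endocrine cells, with no numeric limit stated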); conditions: NCI-H716 cells, at 10 µM, stronger effect = higher value
[7] = HCT116 colon cancer cell growth inhibition, primary screen, CellTiter-Glo luminescence, NPC library (AID 1117342;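 active means compounds that lower survival of HCT116 colon cancer cells in the luminescence readout, no numeric limit stated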); conditions: at 20 µM (top of the series)
[8] = CellTiter-Glo luminescent readout of SW480 viability loss, NPC library primary (AID 1117343;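 active means compounds that lower viability of the colon cancer cells in the luminescence readout, with no numeric limit stated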); conditions: CellTiter-Glo luminescence; at 20 µM (top of the series) unless noted
[9] = decreased DLD-1 cellular survival, CellTiter-Glo luminescent readout, NPC compound collection, primary HTS (AID 1117346;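 active means compounds that lower survival of DLD-1 colon cancer cells in the luminescence readout, no cutoff given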); conditions: DLD-1 viability, CellTiter-Glo luminescence; at 20 µM (top of the series)
[10] = target: 6-phosphogluconate dehydrogenase, decarboxylating (Homo sapiens) (UniProt P52209); test: 6PGD enzyme inhibitors, primary screen, biochemical, human, recombinant enzyme, NADPH absorbance (AID 1159550); conditions: recombinant 6PGD, NADPH absorbance 341 nm; at 10 µM; stronger effect = higher value
Sequence of 6-phosphogluconate dehydrogenase, decarboxylating (Homo sapiens) (P52209 whole entry, looked up): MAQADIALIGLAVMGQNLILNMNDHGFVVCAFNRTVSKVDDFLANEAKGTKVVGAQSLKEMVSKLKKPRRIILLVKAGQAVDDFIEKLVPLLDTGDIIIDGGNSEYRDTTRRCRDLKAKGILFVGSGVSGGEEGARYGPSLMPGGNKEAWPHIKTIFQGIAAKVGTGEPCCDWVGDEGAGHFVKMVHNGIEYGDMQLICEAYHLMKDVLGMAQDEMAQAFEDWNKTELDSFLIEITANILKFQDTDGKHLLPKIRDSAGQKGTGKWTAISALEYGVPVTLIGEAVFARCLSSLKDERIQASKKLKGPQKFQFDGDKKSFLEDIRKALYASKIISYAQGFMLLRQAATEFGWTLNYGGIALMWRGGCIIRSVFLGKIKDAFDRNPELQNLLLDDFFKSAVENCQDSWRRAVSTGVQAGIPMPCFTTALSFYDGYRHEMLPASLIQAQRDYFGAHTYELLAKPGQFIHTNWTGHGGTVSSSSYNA

[11] = differential killing of epithelial or mesenchymal cells, primary screen, imaging, PC-3E GFP, TEM4-18 mCherry, co-culture (AID 1345086;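 active means compounds killing one labelled cell type while sparing the other, by normalised counts and ratio limits, not self-fluorescent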;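 on all read-outs here: cells exposed to compound for 72 h before imaging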;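 on red/green cell ratio (normalised): normalised mesenchymal count divided by normalised epithelial count so high means epithelial killing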); conditions: imaging cell counts, at 1 µM; for red/green cell ratio (normalised): actives lie on both sides, counts scaled to control wells, 1 = unselective
[12] = survival rescue of mitochondrial mutant cells in low glucose, primary screen, MELAS cybrids, Rieske KO mouse fibroblasts, CellTiter-Glo (AID 1508586;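 active means mean z-score across replicates of 1.96 or higher in either the MELAS or the Rieske mutant cell line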;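 further: z relative to plate mean and SD of compound and empty wells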)
[13] = target: NAD(+) hydrolase SARM1 (Homo sapiens) (UniProt Q6SZW1); test: SARM1 TIR NADase inhibitors, cell lysate, NAD-Glo luminescence (AID 1508614;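 active means compound whose remaining NAD level is above about 45 nM, limit read from the data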); conditions: SAM-TIR HEK293T lysate NADase, at 1 µM, stronger effect = higher value
Sequence of NAD(+) hydrolase SARM1 (Homo sapiens) (Q6SZW1 whole entry, looked up, the tested form may be a part): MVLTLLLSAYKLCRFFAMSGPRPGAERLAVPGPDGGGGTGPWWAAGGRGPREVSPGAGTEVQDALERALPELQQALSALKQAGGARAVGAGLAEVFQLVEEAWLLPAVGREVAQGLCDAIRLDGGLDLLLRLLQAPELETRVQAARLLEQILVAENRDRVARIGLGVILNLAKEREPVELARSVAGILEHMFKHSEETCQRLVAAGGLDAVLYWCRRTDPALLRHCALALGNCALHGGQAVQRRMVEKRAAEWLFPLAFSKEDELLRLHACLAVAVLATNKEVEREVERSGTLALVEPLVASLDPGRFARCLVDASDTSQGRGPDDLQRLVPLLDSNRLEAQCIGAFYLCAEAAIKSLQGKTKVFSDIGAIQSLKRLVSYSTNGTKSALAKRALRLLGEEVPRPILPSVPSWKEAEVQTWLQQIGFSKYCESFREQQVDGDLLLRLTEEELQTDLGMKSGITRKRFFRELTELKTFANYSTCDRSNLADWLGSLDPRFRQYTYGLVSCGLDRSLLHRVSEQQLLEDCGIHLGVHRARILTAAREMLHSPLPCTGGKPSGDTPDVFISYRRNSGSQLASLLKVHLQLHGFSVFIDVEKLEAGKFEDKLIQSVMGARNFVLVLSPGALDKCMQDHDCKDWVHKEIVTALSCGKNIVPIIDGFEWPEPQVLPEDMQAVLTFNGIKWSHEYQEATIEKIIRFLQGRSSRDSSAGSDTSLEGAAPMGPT

[14] = target: Mitogen-activated protein kinase 7 (Homo sapiens) (UniProt Q13164); test: ERK5 transactivation activators in reporter cells, primary screen, cell-based, HTS (AID 1508626;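 active means luciferase signal above three times the same-plate solvent-only control wells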;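 further: luciferase driven by Gal4-ERK5 fusion binding five Gal4 sites before minimal TATA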); conditions: HeLa Gal4-ERK5 transactivation, 18 h, at 5 µM, stronger effect = higher value
Sequence of Mitogen-activated protein kinase 7 (Homo sapiens) (Q13164 whole entry, looked up, the tested form may be a part): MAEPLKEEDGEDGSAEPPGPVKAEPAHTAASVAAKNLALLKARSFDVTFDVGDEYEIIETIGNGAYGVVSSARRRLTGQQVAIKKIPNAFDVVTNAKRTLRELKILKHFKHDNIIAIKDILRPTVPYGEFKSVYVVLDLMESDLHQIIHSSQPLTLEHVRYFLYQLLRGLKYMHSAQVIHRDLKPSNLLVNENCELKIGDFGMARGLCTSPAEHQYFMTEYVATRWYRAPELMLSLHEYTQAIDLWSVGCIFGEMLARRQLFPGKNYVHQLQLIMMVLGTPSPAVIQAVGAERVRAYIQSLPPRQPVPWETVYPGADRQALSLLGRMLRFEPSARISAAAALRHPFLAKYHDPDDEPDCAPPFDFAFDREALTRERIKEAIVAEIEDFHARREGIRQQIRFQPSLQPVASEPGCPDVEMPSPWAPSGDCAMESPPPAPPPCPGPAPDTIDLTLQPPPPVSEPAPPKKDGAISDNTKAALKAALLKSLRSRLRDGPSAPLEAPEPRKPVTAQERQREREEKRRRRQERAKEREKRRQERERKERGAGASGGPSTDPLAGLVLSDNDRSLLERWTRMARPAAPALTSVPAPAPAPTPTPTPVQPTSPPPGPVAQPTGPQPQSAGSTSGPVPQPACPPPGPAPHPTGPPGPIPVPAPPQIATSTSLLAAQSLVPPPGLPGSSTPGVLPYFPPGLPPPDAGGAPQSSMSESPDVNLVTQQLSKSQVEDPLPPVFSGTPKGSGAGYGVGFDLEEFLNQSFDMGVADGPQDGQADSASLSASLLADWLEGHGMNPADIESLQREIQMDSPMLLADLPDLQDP

[15] = viability rescue of complex I mutant cybrids, primary screen, cell-based, galactose medium, ATP luminescence (AID 1645843;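 active means z-score of at least 1.8 in each of two replicates, scored against plate mean and spread of sample wells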;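 further: positive z means more ATP and so rescue of galactose-driven cybrid death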); conditions: complex I mutant cybrid cells, 72 h, stronger effect = higher value
[16] = liver-stage malaria parasite growth inhibition, primary screen, cell-based, HepG2, luciferase luminescence, HepG2 viability (AID 624349; in the data active means parasite load remaining mostly below about 12%, no sharp cut-off; inactive means mostly above about 10%;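 further: 100% = mean of DMSO negative control wells on the same plate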); conditions: P. berghei liver stage in HepG2, luciferase luminescence, concentration not given here; parasite load remaining: stronger effect = lower value; viability: measured here: HepG2 viability without parasites
[17] = sensitizers of A549 cells to miR-34 induction, primary screen, imaging, A549 dox-inducible miR-34, nuclei and caspase counts (AID 1347080;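 active means compounds whose cell count with miR-34 switched on is under 0.7 times the count with it off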); conditions: A549 miR-34 inducible, Hoechst nuclei count, 48 h
[18] = modulation of C. elegans fzo-1 (AID 1259413; call rule not given here;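 further: fzo-1 mutant C. elegans worms in liquid wells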); conditions: C. elegans fzo-1 modulator screen, mean read-out; stronger effect = higher value
[19] = measured here: epithelial PC-3E GFP cell survival
[20] = measured here: mesenchymal TEM4-18 mCherry cell survival
[21] = MELAS cybrid survival, CellTiter-Glo 48 h, stronger effect = higher value
[22] = Rieske KO mouse fibroblast survival, CellTiter-Glo 72 h
[23] = stronger effect = lower value, cell number ratio, induced over uninduced
[24] = measured here: relative caspase fold change +Dox/-Dox
[25] = measured here: total cells with miR-34 induction, stronger effect = lower value
[26] = measured here: total cells without miR-34 induction

Cc1ccc(/C(=C\CN2CCCC2)c2ccccn2)cc1
inhibition [1]: 21.1% | survival [2]: 11.5 (inactive) | insulin secretion stimulation [3]: 24% (active) | viability decrease [4]: -2.3% (inactive) | tube area decrease [5]: -2.9% (inactive) | GLP1 secretion stimulation [6]: -2.1% (inactive) | inhibition of viability [7]: -50.9% (inactive) | viability decrease (inhibition) [8]: 6.5% (active) | viability decrease (inhibition) [9]: -45.1% (inactive) | inhibition [10]: 2.89% (inactive) | red/green cell ratio (normalised) [11]: 1.28 (inactive) | normalised cell number [11, 19]: 0.94 | normalised cell number [11, 20]: 1.2 | z-score [12, 21]: 0.293 (inactive) and -0.295 (inactive) | z-score [12, 22]: 0.187 and -0.783 | remaining NAD [13]: 10 nM (inactive) | luciferase signal [14]: 152 AU (inactive) | z-score [15]: -0.245 (inactive) and -0.1 (inactive) and 0.365 (inactive)

C[C@@H]1CC[C@@]2(OC1)O[C@H]1C[C@H]3[C@@H]4CC=C5C[C@@H](O)CC[C@]5(C)[C@H]4CC[C@]3(C)[C@H]1[C@@H]2C
inhibition [10]: 10.6% (inactive)

CC(C)(OC(=O)c1ccccc1)[C@@H]1Cc2cc3ccc(=O)oc3cc2O1
inhibition [10]: 20% (active)

CC1(C)[C@H](C(=O)O)N2C(=O)C[C@H]2S1(=O)=O
parasite load remaining [16]: 25.7% (inactive) | viability [16]: 74% | insulin secretion stimulation [3]: -1.5% (inactive) | viability decrease [4]: 0.3% (inactive) | tube area decrease [5]: -3.3% (inactive) | GLP1 secretion stimulation [6]: -0.3% (inactive) | inhibition of viability [7]: -13.6% (inactive) | viability decrease (inhibition) [8]: 6.5% (inactive) | viability decrease (inhibition) [9]: 3.8% (inactive) | fold change [17, 23]: 0.988 (inactive) and 0.885 (inactive) and 0.887 (inactive) | fold change [17, 24]: 0.598 and 0.786 and 1.47 | cell count [17, 25]: 7470 and 7970 and 9900 | cell count [17, 26]: 7550 and 9000 and 11200 | remaining NAD [13]: 10 nM (inactive) | z-score [15]: 0.33 (inactive)

CC(C)(C)c1ccc(C(O)CCCN2CCC(C(O)(c3ccccc3)c3ccccc3)CC2)cc1 (configuration not stated)
inhibition [1]: 70.6% | survival [2]: 3.75 (inactive) | insulin secretion stimulation [3]: 5.9% (inactive) | viability decrease [4]: 101% (active) | tube area decrease [5]: 98.4% (active) | GLP1 secretion stimulation [6]: 70% (active) | inhibition of viability [7]: 102% (active) | viability decrease (inhibition) [8]: 142% (active) | viability decrease (inhibition) [9]: 103% (active) | red/green cell ratio (normalised) [11]: 0.94 (inactive) | normalised cell number [11, 19]: 1.26 | normalised cell number [11, 20]: 1.18 | z-score [12, 21]: -0.29 (inactive) and -0.00284 (inactive) | z-score [12, 22]: 1.02 and 1.14 | remaining NAD [13]: 10 nM (inactive) | luciferase signal [14]: 108 AU (inactive) | z-score [15]: -1.31 (inactive) and 0.135 (inactive)

CN1[C@@H]2CC(OC(=O)[C@H](CO)c3ccccc3)C[C@H]1[C@@H]1O[C@@H]12 (some centres not stated)
parasite load remaining [16]: 98.9% (inactive) and 107% (inactive) and 26.7% (inactive) | viability [16]: 102% and 73.5% and 68.5% | insulin secretion stimulation [3]: 0.9% (inactive) | viability decrease [4]: 1% (inactive) | tube area decrease [5]: -4.7% (inactive) | GLP1 secretion stimulation [6]: 2.4% (inactive) | inhibition of viability [7]: -0.5% (inactive) | viability decrease (inhibition) [8]: -5.7% (inactive) | viability decrease (inhibition) [9]: -0.6% (inactive) | inhibition [10]: 6.42% (inactive) | mean signal [18]: 252 (inactive) | fold change [17, 23]: 0.844 (inactive) and 0.894 (inactive) and 0.852 (inactive) | fold change [17, 24]: 1.08 and 0.602 and 0.997 | cell count [17, 25]: 8470 and 8340 and 9610 | cell count [17, 26]: 10000 and 9330 and 11300 | z-score [12, 21]: -0.375 (inactive) and 0.309 (inactive) | z-score [12, 22]: -0.839 and -0.133 | remaining NAD [13]: 10 nM (inactive) | luciferase signal [14]: 88 AU (inactive) | z-score [15]: -0.01 (inactive) and 0.315 (inactive)

COC(=O)C[C@H]1C(C)(C)C(=O)[C@@H]2CC3C4=CC(=O)O[C@@H](c5ccoc5)[C@]4(C)CC[C@@H]3[C@@]1(C)C2=O (some centres not stated)
inhibition [10]: 12.7% (inactive)

Nc1nc2ncc(C(=O)O)nc2c(=O)[nH]1
inhibition [10]: 13.3% (inactive)

CC(C)CCC[C@@H](C)[C@H]1CC[C@H]2[C@@H]3CC[C@H]4CC(=O)CC[C@]4(C)[C@H]3CC[C@]12C
inhibition [10]: -4.87% (inactive) and 3.54% (inactive)

O=C(O)c1cn(C2CC2)c2cc(N3CCNCC3)c(F)cc2c1=O
inhibition [1]: 8.05% | survival [2]: 20.5 (inactive) | insulin secretion stimulation [3]: -0.6% (inactive) | viability decrease [4]: -4.5% (inactive) | tube area decrease [5]: -29.4% (inactive) | GLP1 secretion stimulation [6]: 1.9% (inactive) | inhibition of viability [7]: 8.6% (inactive) | viability decrease (inhibition) [8]: 12.3% (inactive) | viability decrease (inhibition) [9]: -5% (inactive) | inhibition [10]: -0.391% (inactive) | red/green cell ratio (normalised) [11]: 1.14 (inactive) and 1.04 (inactive) | normalised cell number [11, 19]: 1.04 and 1.24 | normalised cell number [11, 20]: 1.18 and 1.28 | fold change [17, 23]: 0.89 (inactive) and 0.772 (inactive) and 0.838 (inactive) | fold change [17, 24]: 1.27 and 3.9 and 0.85 | cell count [17, 25]: 9200 and 10000 and 9070 | cell count [17, 26]: 10300 and 13000 and 10800 | z-score [12, 21]: -0.333 (inactive) and -0.308 (inactive) | z-score [12, 22]: -3.38 and -1.41 | remaining NAD [13]: 10 nM (inactive) | luciferase signal [14]: 76 AU (inactive) | z-score [15]: 0.01 (inactive)
